Experimental data reported in the supplement of paper PMC9262897, “Low-cost anti-mycobacterial drug discovery using engineered E. coli” (Nature Communications, 2022).
Structures can show the parent of a compound that is named as a salt. ± gives the standard deviation of the averaged measurements.

Tests used:
Assay in all cases: growth (OD600 after 10 h); higher = more growth (less inhibition)
[1] = test system: E. coli TESEC Alr+ wild-type control; details: compound 0.1 mM; raw OD600 reference: median of DMSO wells 0.241, cell-free background 0.041
Experimental: (§1)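 TESEC Mtb Alr E. coli, or the Alr+ wild-type control, in 384-well plates with Prestwick library compounds at 0.1 mM and 1% DMSO, across arabinose induction levels of 1E3 to 1E7 nM. Growth is read as OD600 after 10 h at 37 °C in triplicate biological replicates.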

[2] = test system: E. coli TESEC Mtb Alr; details: compound 0.1 mM
Experimental: as §1

[3] = test system: E. coli TESEC Mtb Asd; details: compound 0.1 mM
Experimental: (§2)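 TESEC E. coli strains in which the native enzyme is deleted and replaced by arabinose-inducible Mtb Asd, DapB, CysH or TrpD, each grown in its selective medium. Strains were screened against the Prestwick library at 0.1 mM and 1% DMSO in 384-well format at low and high arabinose induction. Growth is read as OD600 after 10 h in triplicate.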

[4] = test system: E. coli TESEC Mtb Alr; details: compound 0.1 mM; remark: listed apart in the source
Experimental: (§3)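 TESEC Mtb Alr E. coli (ΔaraC ΔtolC ΔentC Δalr ΔdadX, arabinose-inducible Mtb Alr) or the Alr+ wild-type control strain, grown in defined M9-fructose medium without D-alanine in 96-well plates with Prestwick library compounds at 0.1 mM and 1% DMSO. Low Alr induction is 0.1 µM arabinose and high induction is 10 mM arabinose.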

[5] = test system: E. coli TESEC Alr+ wild-type control; details: compound 0.1 mM; raw OD600 reference: median of DMSO wells 0.49, cell-free background 0.052
Experimental: as §3

[6] = test system: E. coli TESEC Mtb DapB; details: compound 0.1 mM
Experimental: as §2

[7] = arabinose 1000 nM, raw OD600 reference: median of DMSO wells 0.294, cell-free background 0.041
[8] = arabinose 10000 nM, raw OD600 reference: median of DMSO wells 0.264, cell-free background 0.041
[9] = arabinose 100000 nM, raw OD600 reference: median of DMSO wells 0.201, cell-free background 0.041
[10] = arabinose 1000000 nM, raw OD600 reference: median of DMSO wells 0.193, cell-free background 0.041
[11] = arabinose 10000000 nM, raw OD600 reference: median of DMSO wells 0.146, cell-free background 0.041
[12] = arabinose induction (level): High, raw OD600 reference: median of DMSO wells 0.331, cell-free background 0.041
[13] = arabinose induction (level): Low, raw OD600 reference: median of DMSO wells 0.417, cell-free background 0.041
[14] = arabinose 100 nM, raw OD600 reference: median of DMSO wells 0.413, cell-free background 0.052
[15] = arabinose 10000000 nM, raw OD600 reference: median of DMSO wells […], cell-free background 0.052
[16] = arabinose induction (level): High, raw OD600 reference: median of DMSO wells […], cell-free background 0.041
[17] = arabinose induction (level): Low, raw OD600 reference: median of DMSO wells 0.227, cell-free background 0.041

Structure (SMILES)	growth [1]	growth [2, 7]	growth [2, 8]	growth [2, 9]	growth [2, 10]	growth [2, 11]	growth [3, 12]	growth [3, 13]	growth [4, 14]	growth [4, 15]	growth [5]	growth [6, 16]	growth [6, 17]
C[C@H](N)[C@H](O)c1ccc(O)c(O)c1 [Levonordefrin]	0.1755 ± 0.00087	0.276 ± 0.013	0.26 ± 0.0038	0.206 ± 0.0036	0.118 ± 0.0043	0.131 ± 0.0047	0.194 ± 0.014	0.357 ± 0.0047	0.398 ± 0.024	0.371 ± 0.017			
Cc1cc(C(C#N)c2ccc(Cl)cc2)c(Cl)cc1NC(=O)c1cc(I)cc(I)c1O (stereo not given) [Closantel]	0.067 ± 0.0041	0.0633 ± 0.008	0.0425 ± 0.0013	0.0471 ± 0.0022	0.0411 ± 0.00058	0.0539 ± 0.00083	0.0773 ± 0.0025	0.0874 ± 0.0013	0.137 ± 0.042	0.145 ± 0.043	0.128 ± 0.012		
C[C@@]12N[C@@H](Cc3ccccc31)c1ccccc12 [(-)-MK 801 hydrogen maleate]	0.226 ± 0.014	0.29 ± 0.013	0.247 ± 0.0096	0.138 ± 0.0052	0.113 ± 0.0073	0.132 ± 0.0029	0.244 ± 0.014	0.514 ± 0.039	0.412 ± 0.017	0.2863 ± 0.0016	0.564 ± 0.017		
CC(C)(C)NCC(O)c1ccccc1Cl (stereo not given) [Tulobuterol]	0.22 ± 0.005	0.272 ± 0.0075	0.273 ± 0.0098	0.174 ± 0.013	0.203 ± 0.0095	0.1357 ± 0.00093	0.246 ± 0.067	0.296 ± 0.019	0.409 ± 0.0083	0.341 ± 0.018			
CN1CCC2(C)c3cc(O)ccc3N(C)C12 (single isomer, unassigned; (-)) [(-)-Eseroline fumarate salt]	0.225 ± 0.0084	0.287 ± 0.014	0.306 ± 0.0086	0.312 ± 0.015	0.168 ± 0.0079	0.19 ± 0.0049	0.194 ± 0.027	0.402 ± 0.064	0.42 ± 0.0066	0.317 ± 0.021	0.577 ± 0.095		
CC(C)(C)NCC(O)c1cc(Cl)c(N)c(Cl)c1 (stereo not given) [Clenbuterol hydrochloride]	0.226 ± 0.0046	0.292 ± 0.0084	0.246 ± 0.005	0.252 ± 0.011	0.215 ± 0.005	0.157 ± 0.0026	0.35 ± 0.0059	0.231 ± 0.031	0.398 ± 0.011	0.355 ± 0.024		0.185 ± 0.011	0.191 ± 0.0053
O=P1(NCCCl)OCCCN1CCCl (stereo not given) [Ifosfamide]	0.233 ± 0.012	0.301 ± 0.027	0.2741 ± 0.0022	0.175 ± 0.022	0.192 ± 0.0026	0.137 ± 0.0089	0.374 ± 0.074	0.48 ± 0.032	0.417 ± 0.011	0.359 ± 0.01		0.204 ± 0.0083	0.222 ± 0.026
C[C@]12CC[C@@H]3c4ccc(OC(=O)N(CCCl)CCCl)cc4CC[C@H]3[C@@H]1CC[C@@H]2O [Estramustine]	0.248 ± 0.0012	0.306 ± 0.011	0.284 ± 0.01	0.212 ± 0.011	0.147 ± 0.009	0.1686 ± 0.00066	0.207 ± 0.025	0.189 ± 0.049	0.396 ± 0.014	0.31 ± 0.0085			
COP(=O)(OC)C(O)C(Cl)(Cl)Cl (stereo not given) [Trichlorfon]	0.249 ± 0.0088	0.293 ± 0.0065	0.248 ± 0.0076	0.199 ± 0.015	0.181 ± 0.0066	0.146 ± 0.0059	0.348 ± 0.072	0.363 ± 0.079	0.412 ± 0.012	0.257 ± 0.17			
CC(C)C[C@H](CN)CC(=O)O [Pregabalin]	0.239 ± 0.015	0.291 ± 0.0063	0.273 ± 0.013	0.178 ± 0.022	0.223 ± 0.015	0.134 ± 0.0081	0.28 ± 0.062	0.406 ± 0.038	0.41 ± 0.01	0.306 ± 0.013			
CCCN1C[C@H](CSC)C[C@@H]2c3cccc4[nH]cc(c34)C[C@H]21 [Pergolide mesylate]	0.2 ± 0.0044	0.254 ± 0.014	0.252 ± 0.0036	0.185 ± 0.0061	0.161 ± 0.0045	0.156 ± 0.0071	0.314 ± 0.05	0.425 ± 0.015	0.426 ± 0.018	0.345 ± 0.019			
OC(c1ccccc1)(c1ccccc1)C1CCNCC1 [Azacyclonol]	0.222 ± 0.014	0.294 ± 0.011	0.269 ± 0.0093	0.2264 ± 0.00067	0.166 ± 0.0076	0.136 ± 0.0054	0.296 ± 0.07	0.442 ± 0.019	0.412 ± 0.011	0.333 ± 0.035		0.185 ± 0.013	0.213 ± 0.036
O=C1CC[C@@]2(O)[C@H]3Cc4ccc(O)c5c4[C@@]2(CCN3CC2CC2)[C@H]1O5 [Naltrexone hydrochloride dihydrate]	0.242 ± 0.0065	0.279 ± 0.022	0.2685 ± 0.0019	0.173 ± 0.023	0.175 ± 0.0025	0.139 ± 0.0097	0.224 ± 0.013	0.443 ± 0.05	0.4315 ± 0.0022	0.335 ± 0.0091			
NCC1(CC(=O)O)CCCCC1 [Gabapentin]	0.255 ± 0.0094	0.324 ± 0.013	0.281 ± 0.011	0.215 ± 0.021	0.184 ± 0.003	0.156 ± 0.0041	0.478 ± 0.023	0.399 ± 0.044	0.401 ± 0.02	0.325 ± 0.022	0.565 ± 0.076		
